Values without a mark were called inactive. Records with an inconclusive call do not appear. A call without a number means that no potency is given here. Calls of active or inactive are those of the source. Unless noted, the call rests on the fitted dose curve.
Tests used:
[1] = Nuclear factor erythroid 2-related factor 2/antioxidant responsive element (Nrf2/ARE) small molecule agonists: qHTS cell viability counter screen in human keratinocytes (AID 1919968; active means well fitted curve in the direction sought with a large enough effect in the repeat runs; an effect the other way counts as inactive or inconclusive; further: nearly all actives have a fitted effect of over 55% in size; further: potency means the concentration at half of the fitted maximal effect)
How it was run: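 Measured as CellTiter-Fluor fluorescence, this readout tracks cytotoxicity in the same wells as the ARE-luciferase screen. HaCaT reporter cells (1,500/well) received compounds after a 5 h pre-incubation and were exposed for 23 h.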

[2] = Nuclear factor erythroid 2-related factor 2/antioxidant responsive element (Nrf2/ARE) small molecule agonists: luciferase reporter gene qHTS assay in human keratinocytes (AID 1919969); further: nearly all actives have a fitted effect of over 35% in size; further: potency means the concentration at half of the fitted maximal effect
[3] = biological target: Gonadotropin-releasing hormone receptor (Homo sapiens) (UniProt P30968); assay: Human gonadotropin-releasing hormone receptor (GnRHR) small molecule agonists, calcium flux assay in GnRHR-HEK293 cells (AID 1920063); further: nearly all actives have a fitted effect of over 35% in size; further: potency means the concentration at half of the fitted maximal effect
How it was run: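 Fluorescence kinetics (480 nm excitation, 540 nm emission; 3 min, 1 s steps) report calcium mobilisation in human GnRHR-HEK293 cells in agonist mode. Dye incubation: 1 h, 37 C.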

[4] = biological target: KiSS-1 receptor (Homo sapiens) (UniProt Q969F8); assay: Human kisspeptin (KISS1R) small molecule agonists, calcium flux assay in KISS1R-HEK293 cells (AID 1920064; active means well fitted curve in the direction sought with a large enough effect in the repeat runs; an effect the other way counts as inactive or inconclusive)
How it was run: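 Measures KISS1R agonism through calcium-sensitive dye fluorescence in stably transfected HEK293 cells, read for 3 min after pin-tool compound delivery; 15-point titrations in triplicate.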

[5] = G protein-coupled receptor (GPCR) small molecule agonists, calcium flux assay: HEK293 wild type cell line counter screen (AID 1920065)
How it was run: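 Readout: fluorescence at 480 nm excitation/540 nm emission, sampled at 1 s intervals for 3 min. Cells had been cultured 18 h, then dye-loaded 1 h at 37 C before compound or ATP addition.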

[6] = p53 small molecule agonists, cell-based qHTS assay with human liver microsomes (AID 1963577);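 further: p53 response element beta-lactamase reporter cells with liver microsomes plus NADPH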
How it was run: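 16 h, 37 C exposure of p53RE-bla cells to compounds with human liver microsomes and NADPH (0.5 mg/mL final each); detection via LiveBLAzer mixture, 2 h dark at room temperature.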

[7] = p53 small molecule agonists, cell-based qHTS assay with rat liver microsomes (AID 1963578)
How it was run: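 With rat liver microsomes and NADPH present (0.5 mg/mL final each), p53RE-bla cells are treated with compound for 16 h at 37 C. LiveBLAzer detection mixture is then applied for 2 h at room temperature in the dark.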

[8] = p53 small molecule agonists, cell-based qHTS assay with rat liver microsomes: qHTS cell viability counter screen (AID 1963580); further: nearly all actives have a fitted effect of over 45% in size; further: potency means the concentration at half of the fitted maximal effect
How it was run: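 p53RE-bla HCT-116 cells were exposed 16 h at 37 C to compounds with rat liver microsomes (0.5 mg/mL) and NADPH (0.5 mg/mL). Viability was measured in the same wells as ATP content by CellTiter-Glo luminescence.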

[9] = p53 small molecule agonists, cell-based qHTS assay: qHTS cell viability counter screen (AID 1963581); further: nearly all actives have a fitted effect of over 45% in size; further: potency means the concentration at half of the fitted maximal effect
How it was run: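 In the same plates used for the p53 bla reporter, HCT-116 cells given compounds for 16 h at 37 C received CellTiter-Glo; luminescence was recorded 30 min later at room temperature.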

[10] = p53 small molecule agonists, cell-based qHTS assay (AID 1963582; active means well fitted activation curve with a large enough effect in the signal ratio in the repeat runs, not every such curve was filed as active; the % refers to the signal ratio; further: potency means the concentration at half of the fitted maximal effect)
How it was run: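 Compounds are pin-transferred in DMSO onto p53RE-bla cells and incubated 16 h at 37 C. The B/G FRET beta-lactamase substrate is then applied for 2 h at RT and fluorescence recorded.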

[11] = biological target: 5-hydroxytryptamine receptor 2A (Homo sapiens) (UniProt P28223); assay: 5-hydroxytryptamine receptor 2A (HTR2A) small molecule antagonists, cell-based qHTS assay (AID 1963586); further: nearly all actives have a fitted effect of over 45% in size; further: potency means the concentration at half of the fitted maximal effect
How it was run: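 Antagonist-mode intracellular calcium assay: DOI (4 nM) added after 5 min compound pre-incubation at room temperature to dye-loaded HTR2A-CHO cells. Fluorescence followed for 3 min, sampled every second.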

[12] = biological target: 5-hydroxytryptamine receptor 2A (Homo sapiens) (UniProt P28223); assay: 5-hydroxytryptamine receptor 2A (HTR2A) small molecule agonists, cell-based qHTS assay (AID 1963587); further: nearly all actives have a fitted effect of over 30% in size
How it was run: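 CHO cells stably expressing human HTR2A, plated 18 h, loaded with calcium dye 1 h at 37 C. Agonist mode: compounds added and intracellular calcium fluorescence recorded kinetically for 2 min at 1 sec intervals.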

[13] = biological target: Muscarinic acetylcholine receptor M1 (Homo sapiens) (UniProt P11229); assay: Cholinergic receptor muscarinic 1 (CHRM1) small molecule agonists, cell-based qHTS assay (AID 1963589); further: nearly all actives have a fitted effect of over 35% in size
How it was run: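 Each compound was tested at 15 concentrations across three independent runs on dye-loaded CHO cells stably expressing human CHRM1, reading intracellular calcium fluorescence kinetically at 1 sec intervals.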

[14] = cAMP Responsive Elements (CRE) small molecule agonists, cell-based qHTS assay (AID 1963590)
How it was run: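 Cell line: CRE-bla HEK 293T; medium DMEM/10% dialyzed FBS/0.1 mM NEAA/1 mM pyruvate/25 mM HEPES; 3 h compound exposure; beta-lactamase FRET readout after 2 h substrate loading at RT.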

[15] = cAMP Responsive Elements (CRE) small molecule antagonists, cell-based qHTS assay (AID 1963591; active means well fitted inhibition curve with a large enough effect in the signal ratio in the repeat runs, not every such curve was filed as active; the % refers to the signal ratio)
How it was run: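 Inhibition of NKH477-driven (0.25 uM final) CRE-beta-lactamase signal in HEK293T cells, 3 h compound exposure at 37 °C, detected by FRET substrate fluorescence.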

[16] = biological target: Beta-2 adrenergic receptor (Homo sapiens) (UniProt P07550); assay: Adrenergic beta2 receptor (ADRB2) small molecule antagonists, cell-based qHTS assay (AID 1963592); further: nearly all actives have a fitted effect of over 50% in size; further: potency means the concentration at half of the fitted maximal effect
How it was run: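 Cells (CHO, stable ADRB2 overexpression) incubated 18-20hr at 37C; compounds added from DMSO; agonist mix (1nM isoproterenol, 100uM IBMX, 25uM Ro-20-1724) added; 0.5hr RT; d2-cAMP and anti-cAMP-cryptate added; 1hr RT; 665/615 nm read.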

[17] = biological target: D(2) dopamine receptor (Homo sapiens) (UniProt P14416); assay: Dopamine D2 receptor (DRD2) small molecule agonists, cell-based qHTS assay (AID 1963594); further: nearly all actives have a fitted effect of over 35% in size
How it was run: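 HEK293 cells stably expressing human DRD2, pre-treated with PDE inhibitor Ro20-1724 (0.1 mM final) and compound 10 min at room temperature, then stimulated with NKH477 (200nM […]) for 30 min. cAMP read by HTRF (665/620 nm).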

[18] = biological target: Muscarinic acetylcholine receptor M1 (Homo sapiens) (UniProt P11229); assay: Cholinergic receptor muscarinic 1 (CHRM1) small molecule antagonists, cell-based qHTS assay (AID 1963588); further: nearly all actives have a fitted effect of over 40% in size
How it was run: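 CHRM1-CHO calcium-flux assay, antagonist mode. Cells were seeded 18 h, dye-loaded 1 h at 37 C and given compound for 5 min at RT, then acetylcholine was added at 50nM. FDSS fluorescence was read 3 min; 15 concentrations, three runs.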

[19] = biological target: D(2) dopamine receptor (Homo sapiens) (UniProt P14416); assay: Dopamine D2 receptor (DRD2) small molecule antagonists, cell-based qHTS assay (AID 1963595; active means well fitted inhibition curve with a large enough effect in the signal ratio in the repeat runs, with a control signal flat; the % refers to the signal ratio; further: potency means the concentration at half of the fitted maximal effect)
How it was run: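 Readout: HTRF cAMP, cAMP-d2 competing with cellular cAMP for anti-cAMP cryptate, read after 1 h. Cells: DRD2-HEK293. Conditions: 0.1 mM Ro20-1724, 12 nM quinpirole, 200 nM NKH477, 30 min RT.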

Chain of KiSS-1 receptor (Homo sapiens) (Q969F8 whole entry, looked up): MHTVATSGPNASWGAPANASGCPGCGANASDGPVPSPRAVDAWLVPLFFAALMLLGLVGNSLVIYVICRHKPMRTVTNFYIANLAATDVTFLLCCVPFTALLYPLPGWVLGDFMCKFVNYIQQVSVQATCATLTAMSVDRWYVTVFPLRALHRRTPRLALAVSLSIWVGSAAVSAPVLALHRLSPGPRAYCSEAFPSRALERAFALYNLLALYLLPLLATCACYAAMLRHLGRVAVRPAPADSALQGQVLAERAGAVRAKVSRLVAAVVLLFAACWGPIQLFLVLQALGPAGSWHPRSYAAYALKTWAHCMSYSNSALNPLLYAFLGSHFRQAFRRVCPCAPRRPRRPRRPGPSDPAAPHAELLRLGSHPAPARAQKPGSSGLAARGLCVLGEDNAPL
Chain of 5-hydroxytryptamine receptor 2A (Homo sapiens) (P28223 whole entry, looked up): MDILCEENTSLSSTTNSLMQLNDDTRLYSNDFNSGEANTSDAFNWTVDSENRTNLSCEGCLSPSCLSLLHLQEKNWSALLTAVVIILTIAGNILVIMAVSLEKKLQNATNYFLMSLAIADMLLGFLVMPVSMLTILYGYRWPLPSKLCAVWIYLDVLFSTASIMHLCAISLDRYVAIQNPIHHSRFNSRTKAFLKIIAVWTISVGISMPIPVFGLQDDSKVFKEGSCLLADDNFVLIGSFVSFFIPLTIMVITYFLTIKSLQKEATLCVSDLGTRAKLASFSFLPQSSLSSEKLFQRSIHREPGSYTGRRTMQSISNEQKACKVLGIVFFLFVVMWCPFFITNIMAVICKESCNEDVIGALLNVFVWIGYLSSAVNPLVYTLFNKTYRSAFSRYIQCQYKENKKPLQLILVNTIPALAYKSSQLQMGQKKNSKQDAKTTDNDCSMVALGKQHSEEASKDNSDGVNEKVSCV
Chain of Gonadotropin-releasing hormone receptor (Homo sapiens) (P30968 whole entry, looked up): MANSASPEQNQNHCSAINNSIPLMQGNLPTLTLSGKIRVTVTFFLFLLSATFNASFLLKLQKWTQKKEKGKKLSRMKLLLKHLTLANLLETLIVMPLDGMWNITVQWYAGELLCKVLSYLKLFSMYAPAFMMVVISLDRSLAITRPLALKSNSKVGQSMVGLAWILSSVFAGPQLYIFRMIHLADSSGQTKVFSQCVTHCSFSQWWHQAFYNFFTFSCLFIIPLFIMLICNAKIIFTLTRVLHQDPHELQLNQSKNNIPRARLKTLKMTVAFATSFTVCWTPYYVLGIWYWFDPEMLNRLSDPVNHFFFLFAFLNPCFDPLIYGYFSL
Chain of Muscarinic acetylcholine receptor M1 (Homo sapiens) (P11229 whole entry, looked up): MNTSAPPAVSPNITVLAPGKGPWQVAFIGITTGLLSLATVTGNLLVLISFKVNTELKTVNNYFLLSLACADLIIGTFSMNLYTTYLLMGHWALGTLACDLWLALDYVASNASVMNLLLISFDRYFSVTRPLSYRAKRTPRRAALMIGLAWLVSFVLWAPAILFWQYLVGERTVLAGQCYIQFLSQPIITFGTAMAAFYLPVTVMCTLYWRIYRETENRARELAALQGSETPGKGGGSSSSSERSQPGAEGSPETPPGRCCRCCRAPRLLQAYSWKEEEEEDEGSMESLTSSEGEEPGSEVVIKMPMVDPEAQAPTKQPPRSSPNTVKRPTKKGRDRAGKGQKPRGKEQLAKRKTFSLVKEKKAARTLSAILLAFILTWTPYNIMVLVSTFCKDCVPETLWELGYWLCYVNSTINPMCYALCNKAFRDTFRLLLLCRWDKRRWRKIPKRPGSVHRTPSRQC
Chain of D(2) dopamine receptor (Homo sapiens) (P14416 whole entry, looked up): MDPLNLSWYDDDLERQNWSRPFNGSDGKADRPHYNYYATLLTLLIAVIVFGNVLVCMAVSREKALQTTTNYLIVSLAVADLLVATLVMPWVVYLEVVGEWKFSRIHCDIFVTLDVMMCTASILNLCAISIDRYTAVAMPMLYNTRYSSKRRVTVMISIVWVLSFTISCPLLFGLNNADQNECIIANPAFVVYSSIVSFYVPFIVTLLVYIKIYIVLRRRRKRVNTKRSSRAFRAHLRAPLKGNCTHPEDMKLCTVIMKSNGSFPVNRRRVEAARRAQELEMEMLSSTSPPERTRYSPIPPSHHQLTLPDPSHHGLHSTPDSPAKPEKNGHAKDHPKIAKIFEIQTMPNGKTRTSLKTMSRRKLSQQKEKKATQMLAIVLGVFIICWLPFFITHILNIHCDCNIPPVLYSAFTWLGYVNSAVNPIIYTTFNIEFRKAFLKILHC
Chain of Beta-2 adrenergic receptor (Homo sapiens) (P07550 whole entry, looked up): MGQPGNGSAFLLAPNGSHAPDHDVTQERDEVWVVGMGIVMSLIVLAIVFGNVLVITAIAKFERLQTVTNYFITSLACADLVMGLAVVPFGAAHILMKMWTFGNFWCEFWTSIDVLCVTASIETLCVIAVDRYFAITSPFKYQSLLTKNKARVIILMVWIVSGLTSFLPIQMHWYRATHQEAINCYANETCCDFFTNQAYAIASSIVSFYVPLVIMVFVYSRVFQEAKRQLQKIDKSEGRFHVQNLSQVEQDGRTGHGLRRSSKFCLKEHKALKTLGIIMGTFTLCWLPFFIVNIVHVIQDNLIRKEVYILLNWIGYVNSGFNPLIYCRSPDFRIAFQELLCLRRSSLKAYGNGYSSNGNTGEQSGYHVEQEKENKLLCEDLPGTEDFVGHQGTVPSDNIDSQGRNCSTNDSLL

| Structure (SMILES) | Potency [1] | Potency [2] | Potency [3] | outcome [4] | outcome [5] | Potency [6] | Potency [7] | Potency [8] | Potency [9] | Potency [10] | Potency [11] | Potency [12] | Potency [13] | Potency [14] | Potency [15] | Potency [16] | Potency [17] | Potency [18] | Potency [19] |
| --- | --- | --- | --- | --- | --- | --- | --- | --- | --- | --- | --- | --- | --- | --- | --- | --- | --- | --- | --- |
| CC(=O)OC(C)(C)C | inactive | inactive | inactive | inactive | inactive | inactive | inactive | inactive | inactive | inactive | inactive | inactive | inactive | inactive | inactive | inactive | inactive |  |  |
| Cc1c(Cn2ccnc2)c2ccccc2n1CCC(=O)O | inactive | inactive | inactive | inactive | inactive | inactive | inactive | inactive | inactive | inactive | inactive | inactive |  | inactive | inactive | inactive | inactive | inactive | inactive |
| N[C@H]1C(O)O[C@H](CO)[C@H](O)[C@@H]1O (some centres undefined) | inactive | inactive | inactive | inactive | inactive | inactive | inactive | inactive | inactive | inactive | inactive | inactive | inactive | inactive |  | inactive | inactive | inactive | inactive |
| O=C(O)CC(C(=O)O)S(=O)(=O)O (centres undefined) | inactive | inactive | inactive | inactive | inactive | inactive | inactive | inactive | inactive | inactive | inactive | inactive | inactive | inactive | inactive | inactive | inactive | inactive | inactive |
| CC(C)C[C@H](NC(=O)[C@H](CCc1ccccc1)NC(=O)CN1CCOCC1)C(=O)N[C@@H](Cc1ccccc1)C(=O)N[C@@H](CC(C)C)C(=O)[C@@]1(C)CO1 | 298 nM (active) | 0.106 µM (active) | inactive | inactive | inactive | inactive | inactive | 4.46 µM (active) | 630 nM (active) | 112 nM (active) | inactive | inactive | inactive |  |  | inactive | inactive | inactive | inactive |
| O=c1c(O)c(-c2ccc(O)cc2O)oc2cc(O)cc(O)c12 | inactive | inactive | inactive | inactive | inactive | inactive | inactive | inactive | inactive | inactive | inactive | inactive | inactive |  |  | inactive |  | inactive |  |
| CO[Si](CCCS)(OC)OC | inactive | inactive | inactive | inactive | inactive | inactive | inactive | inactive | inactive | inactive | inactive |  | inactive | inactive |  | inactive |  | inactive | inactive |
| CCCc1ccc(O)c(OC)c1 | inactive | inactive | inactive | inactive | inactive | inactive | inactive | inactive | inactive | inactive | inactive | inactive | inactive | inactive | inactive | inactive | inactive | inactive | inactive |
| CO/N=C(\C(=O)N[C@@H]1C(=O)N2C(C(=O)O)=C(CSc3nc(=O)c(O)nn3C)CS[C@H]12)c1csc(N)n1 | inactive | inactive | inactive | inactive | inactive | inactive | inactive | inactive | inactive | inactive | inactive | inactive | inactive |  | inactive | inactive | inactive |  | inactive |
| CC(C)=CC1CC(C)CCO1 (centres undefined) | inactive | inactive | inactive | inactive | inactive | inactive | inactive | inactive | inactive | inactive | inactive | inactive | inactive | inactive | inactive | inactive |  | inactive | inactive |
| Oc1ccc(C(O)CNCCCCCCNCC(O)c2ccc(O)c(O)c2)cc1O (centres undefined) | inactive | inactive | 75.6 nM (active) | inactive | inactive | inactive | inactive | inactive | inactive | inactive | inactive | inactive | inactive |  | inactive | inactive | inactive | inactive |  |
| O=C(NC1CCN(CCc2c[nH]c3ccccc23)CC1)c1ccccc1 | inactive | inactive | inactive | inactive | inactive | inactive | inactive | inactive | inactive | inactive | 460 nM (active) | inactive | inactive |  |  | 13.3 µM (active) | inactive | inactive | 596 nM (active) |
| FC(F)(F)C(F)(F)C(F)(F)C(F)(F)C(F)(F)C(F)(F)C(F)(F)C(F)(F)Br | inactive | inactive | inactive | inactive | inactive | inactive | inactive | inactive | inactive | inactive | inactive | inactive | inactive | inactive | inactive | inactive | inactive | inactive | inactive |
| Oc1cccc2[nH]ccc12 | inactive | inactive | inactive | inactive | inactive | inactive | inactive | inactive | inactive | inactive | inactive | inactive | inactive | inactive | inactive |  | inactive | inactive | inactive |
| CC1(C)OC(=O)Nc2ccc(Br)cc21 | inactive | inactive | inactive | inactive | inactive | inactive | inactive | inactive | inactive | inactive | inactive | inactive | inactive | inactive |  | inactive |  | inactive | inactive |
| O=C1CC2(CCCC2)CC(=O)N1 | inactive | inactive | inactive | inactive | inactive | inactive | inactive | inactive | inactive | inactive | inactive | inactive | inactive | inactive | inactive | inactive | inactive | inactive | inactive |
| COc1ccccc1Oc1c(NS(=O)(=O)c2ccc(C(C)(C)C)cc2)nc(-c2ncccn2)nc1OCCO | inactive | 33.5 µM (active) | inactive | inactive | inactive | inactive | inactive | inactive | inactive | inactive | inactive | inactive | inactive |  | inactive | inactive | inactive | inactive | inactive |
